Screening results (PubChem)
GLS inh – glutaminase GLS (human) inhibition; O94925; GLS enzymatic activity, qHTS titration; Potency, µM (highest dose often 45.5 µM), usual class: inhibitors; 0.21% of 410,000 active; AID 624170
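Human kidney-isoform GLS in 45 mM KH2PO4 pH 8.2, 0.02% Tween-20, with compound, started with 1mM L-Glutamine (added stock). Glutamate oxidase/HRP/Amplex red coupled fluorescence read at start and after 30 min at RT.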
GCN5L2 inh – GCN5L2 (KAT2A) acetyltransferase inhibition; Potency, µM (top dose mostly 58.9 µM), actives largely listed as inhibitors; AID 504327; GCN5L2 HAT assay, ThioGlo1 CoA-SH fluorescence; 0.21% of 390,000 active
Target sequence (Q92830 whole entry, looked up): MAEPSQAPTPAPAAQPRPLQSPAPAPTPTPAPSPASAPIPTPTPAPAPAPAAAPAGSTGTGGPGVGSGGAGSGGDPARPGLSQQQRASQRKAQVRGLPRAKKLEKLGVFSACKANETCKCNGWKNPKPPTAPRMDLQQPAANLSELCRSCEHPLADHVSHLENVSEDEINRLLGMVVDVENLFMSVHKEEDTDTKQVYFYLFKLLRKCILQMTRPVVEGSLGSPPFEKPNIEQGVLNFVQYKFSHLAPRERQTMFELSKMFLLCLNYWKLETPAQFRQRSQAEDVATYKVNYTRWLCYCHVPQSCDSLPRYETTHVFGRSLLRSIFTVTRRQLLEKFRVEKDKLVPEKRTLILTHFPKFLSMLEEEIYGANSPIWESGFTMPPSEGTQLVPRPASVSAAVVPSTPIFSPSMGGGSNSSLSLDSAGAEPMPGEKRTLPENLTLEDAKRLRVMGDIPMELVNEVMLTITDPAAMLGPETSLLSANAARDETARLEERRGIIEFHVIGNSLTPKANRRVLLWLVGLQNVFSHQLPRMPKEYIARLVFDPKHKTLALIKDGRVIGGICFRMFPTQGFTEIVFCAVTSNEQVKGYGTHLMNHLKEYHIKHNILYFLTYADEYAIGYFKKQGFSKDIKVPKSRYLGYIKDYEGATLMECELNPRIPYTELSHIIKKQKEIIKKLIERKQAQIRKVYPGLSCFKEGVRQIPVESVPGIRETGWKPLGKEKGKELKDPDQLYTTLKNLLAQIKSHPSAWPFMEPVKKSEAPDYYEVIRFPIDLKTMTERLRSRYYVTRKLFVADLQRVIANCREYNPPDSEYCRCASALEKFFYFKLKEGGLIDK
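Free CoA generated was detected with ThioGlo1 (50uM) fluorescence at Ex340nm/Em540nm, read immediately and after 20 min at room temperature. Enzyme, 20 nM in HEPES pH 7.5 buffer, saw compounds 15 min before adding 75uM H3(1-25) peptide and 70uM acetyl-CoA.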
PLK1 PBD inh – blocks phosphopeptide binding to human PLK1 polo-box domain. Plk1 PBD binding of FITC phosphopeptide, fluorescence polarization. Potency, µM, hits mostly inhibitors. 2.8% of 360,000 active. AID 720504; also: series mostly up to about 57 µM; nearly all actives have a fitted effect of over 65% in size
VDR inhibitor – inhibitors of human vitamin D receptor; P11473; VDR-SRC2-3 peptide fluorescence polarization, 2 h; Potency, µM, most hits filed as inhibitors; 0.93% of 400,000 active
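Fluorescence polarization assay of small-molecule disruption of VDR binding to coregulator peptide SRC2-3. Compounds and controls pin-transferred, then read after 2 h incubation at ambient room temperature.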
Mito fusion act – mitochondrial division inhibition or fusion activation; Potency, µM (doses to about 46.1 µM), actives largely listed as activators; AID 485298; S. cerevisiae fusion-defective mutant growth rescue, CellTiterGlo 48 h; 0.23% of 320,000 active; also: nearly all actives have a fitted effect of over 45% in size
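Compounds are tested for their ability to restore growth of mitochondrial fusion-defective yeast strains at non-permissive 37C in YPEG medium over 48 hours. Viability is quantified by luciferase luminescence.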
PKM2 activator – activators of human pyruvate kinase M2; purified PKM2, Kinase-Glo ATP luminescence, activation; response scale: 0% is enzyme alone, no compound; AID 1631; P14618; 0.34% of 260,000 active; Potency, µM (series often up to 57.5 µM), hits mostly activators; also: nearly all actives have a fitted effect of over 55% in size
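ATP formation by purified human PK-M2, quantified via coupled luciferase luminescence after 1 h at room temperature with 0.1 mM ADP and 0.5 mM PEP final.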
A number is an active result. This is a sample that favours compounds with a hit; in the whole collection about 3.4% have one here. Calls follow the shape of the dose curve; as a rule, active = well fitted curve in the direction sought with a large enough effect; inconclusive = small, poorly fitted or top-dose-only effect, or another doubt; inactive = no such curve, though single readings can be large; an effect the other way counts as inactive or inconclusive.

For COc1ccc(CCNC(=S)N2CCC(C(N)=O)CC2)cc1 the results were GLS inh inactive, GCN5L2 inh inactive, PLK1 PBD inh 34µM, VDR inhibitor inactive, Mito fusion act inactive and PKM2 activator inactive.
Screening CCOC(=O)[C@]12CCC=C1N(Cc1ccccc1)C(=O)[C@H](CC(=O)NCCCN1CCCC1=O)C2 returned GLS inh inactive and PLK1 PBD inh inactive.
Screening CCN(c1ccccc1)S(=O)(=O)c1nnc(NC(=O)COc2cccc(C)c2)s1 returned GLS inh inactive, GCN5L2 inh inactive and VDR inhibitor inactive.
Cc1ccc(-c2nc3c(Cl)cc(C(F)(F)F)cn3c2Cc2ccccc2)cc1 was read as GLS inh inactive and PLK1 PBD inh inactive.
Screening O=C(c1ccc2c(c1)OCCO2)C1CCN(C(=O)Nc2ccccc2F)CC1 returned GLS inh inactive, GCN5L2 inh inactive, PLK1 PBD inh inactive, VDR inhibitor inactive, Mito fusion act inactive and PKM2 activator inactive.
Screening ON=Cc1ccnc2ccccc12 returned GLS inh inactive and PLK1 PBD inh inactive.
CCOC(=O)CSc1nnc(NC(=O)CN2CCCCC2)s1 was read as GLS inh inactive, GCN5L2 inh inactive, PLK1 PBD inh 27µM, VDR inhibitor inactive and Mito fusion act inactive.
O=C(CSc1ccccc1)Nc1ccc(S(=O)(=O)NCC2CCCO2)cc1 (stereo unspecified) was read as GLS inh inactive, GCN5L2 inh inactive, PLK1 PBD inh 23.8µM, VDR inhibitor inactive, Mito fusion act inactive and PKM2 activator inactive.
Screening CCn1c(CN2CCOCC2)nc2cc(NC(=O)c3ccccc3[N+](=O)[O-])ccc21 returned GLS inh inactive, GCN5L2 inh inactive and VDR inhibitor inactive.
For C/C=C(/C)C(=O)Nc1cccc(C2=NOC3(C2)C[C@H](C(N)=O)N(C(=O)c2ccc(Cl)cc2)C3)c1 (stereo partly specified) the results were GLS inh inactive, GCN5L2 inh inactive, PLK1 PBD inh inactive, VDR inhibitor inactive, Mito fusion act 14µM and PKM2 activator inactive.
For Cc1c(Nc2cc(Cl)c3nonc3c2[N+](=O)[O-])c(=O)n(-c2ccccc2)n1C the results were GLS inh inactive, GCN5L2 inh inactive, PLK1 PBD inh 1.2µM, VDR inhibitor inconclusive, Mito fusion act inactive and PKM2 activator inactive.
Cc1ccc2c(c1)c(-c1ccccc1)nc1nnnn12 was read as GLS inh inactive, GCN5L2 inh inactive, PLK1 PBD inh 23.8µM, VDR inhibitor inactive, Mito fusion act inactive and PKM2 activator inactive.
For CC1=NOC(=O)/C1=C/c1ccc(O)c(Br)c1 the results were GLS inh inactive, GCN5L2 inh inactive, PLK1 PBD inh inconclusive, VDR inhibitor inconclusive and Mito fusion act inactive.
For O=C(O)c1ccc(-n2cccc2/C=N\NC(=O)c2cc3cc(Br)ccc3o2)cc1 the results were GLS inh inactive, GCN5L2 inh inconclusive, PLK1 PBD inh 21µM, VDR inhibitor inactive, Mito fusion act inactive and PKM2 activator inactive.
O=C(NCCc1c[nH]c2ccccc12)c1ccccc1O was read as GCN5L2 inh inactive and VDR inhibitor inactive.
Screening O=S(=O)(c1ccccc1F)N1CCC(Oc2ccc(-n3cnnn3)cc2)CC1 returned GLS inh inactive, GCN5L2 inh inactive, PLK1 PBD inh inactive, VDR inhibitor inactive and Mito fusion act 10µM.
For O=C1OC(c2ccccc2)c2ccccc21 (stereo unspecified) the results were GLS inh inactive, GCN5L2 inh inactive, PLK1 PBD inh inactive, VDR inhibitor inactive and PKM2 activator inactive.
`Cc1ccc(C(=O)/C=C/C(=O)c2ccc(C)cc2)cc1` gave GLS inh 2.82µM, GCN5L2 inh inactive, PLK1 PBD inh 1.68µM, VDR inhibitor inconclusive, Mito fusion act inactive and PKM2 activator inconclusive.
CCOc1ccc(S(=O)(=O)NC2CCCCC2C)cc1 (stereo unspecified) was read as GLS inh inactive, PLK1 PBD inh inactive and VDR inhibitor inactive.
Screening CC(C)Sc1ncnc2[nH]ncc12 returned GLS inh inactive, PLK1 PBD inh inactive and VDR inhibitor inactive.
Screening O=C1N=C(N2CCN(c3ccccc3)CC2)S/C1=C/c1cccs1 returned GLS inh inactive, GCN5L2 inh inactive, PLK1 PBD inh inactive, VDR inhibitor inactive, Mito fusion act inconclusive and PKM2 activator inactive.
For CN(C)c1cc2c3ccccc3n(C)c2cc1N the results were GLS inh 11µM, PLK1 PBD inh inactive and VDR inhibitor inactive.
Screening CCCC(c1c(C)n(C)n(-c2ccccc2)c1=O)c1c(C)n(C)n(-c2ccccc2)c1=O returned GLS inh inconclusive, GCN5L2 inh inactive, PLK1 PBD inh 2.4µM, VDR inhibitor inactive, Mito fusion act inactive and PKM2 activator inactive.
Screening COCCNC(=O)CN1C(=O)/C(=C/c2ccccc2)Oc2ccc(C(C)(C)C)cc21 returned GLS inh inactive, GCN5L2 inh inactive, PLK1 PBD inh inactive, VDR inhibitor inactive and Mito fusion act 20µM.
`Cc1ccc(C(=O)/C=C/c2ccccc2[N+](=O)[O-])cc1` gave GLS inh inactive, GCN5L2 inh inactive, PLK1 PBD inh 26.7µM, VDR inhibitor inconclusive, Mito fusion act inactive and PKM2 activator inactive.
`CC(=O)OCc1nc2sc3c(c2c(=O)[nH]1)CCCC3` gave GLS inh inactive, GCN5L2 inh inactive, PLK1 PBD inh inactive, VDR inhibitor inactive, Mito fusion act inactive and PKM2 activator inactive.
Cc1ccc(/C=c2\sc3nc(-c4cccs4)nn3c2=O)o1 was read as GLS inh inactive, GCN5L2 inh inconclusive, PLK1 PBD inh inactive, VDR inhibitor 35µM, Mito fusion act inactive and PKM2 activator inactive.
For CS(=O)(=O)N1CCN(c2ccc([N+](=O)[O-])cc2F)CC1 the results were GLS inh inactive, GCN5L2 inh inactive, PLK1 PBD inh inactive, VDR inhibitor inactive, Mito fusion act inactive and PKM2 activator inactive.
`OC(c1ccccc1)c1nc(-c2ccccc2)cs1` (stereo unspecified) gave GLS inh inactive and PLK1 PBD inh inactive.
